Screening results from PubChem BioAssay.
Compounds with a hit are over-represented: about 3.4% of the library has one in this group of screens.
HIV Env fusion = HIV envelope-mediated fusion inhibition. HeLa-JRFL Env/CEM21 cell fusion, luciferase. inhibition, % at 12.3 µM. 360,000 compounds, 1.1% hits. AID 651610;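 active = mean replicate inhibition score of at least 50 and every replicate individually at or above 50; inconclusive = only one of the two criteria met; inactive = mean below 50 and not all replicates reaching 50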;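 also: 0% = plate neutral controls and 100% = maraviroc near 300 nM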
MITF act = activators of MITF-driven TRPM1 promoter activity in SK-MEL-5 cells; SK-MEL-5 TRPM1-promoter luciferase, 24 h; % of positive control, neutral wells = 0; activation, % at 12.5 µM; 300,000 compounds, 0.75% hits; AID 588334;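 active = mean activation of at least 80% with every replicate also reaching 80%; inconclusive = mean reaches 80% but some replicate falls short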;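 also: 0% = neutral control wells and 100% = parthenolide positive control wells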
miR-122 sensor = miR-122 inhibition in Huh7 cells; activation (reporter increase), % at 12.5 µM; AID 602342; Huh7 miR-122 Renilla luciferase sensor, 48 h; neutral wells = 0, positive control = 100; 340,000 compounds, 0.3% hits;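 active = mean replicate activation score at least 90 and every replicate individually at or above 90; inconclusive = only one of the two criteria met; inactive = neither criterion met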;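 also: higher luciferase means less miR-122 activity so hits act as miR-122 inhibitors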
esBAF inh = blocks esBAF chromatin remodeling in mouse ES cells | Bmi1-luciferase knock-in reporter, 24 h; 100% = twice the neutral-well signal | reporter increase, % at 12.5 µM | 350,000 compounds, 2% hits; in the data active = activation above about 40%; inconclusive = no clear call, values can overlap the other calls;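 also: 0% = median of the plate's neutral control wells and 100% = double that signal; a rise in the Bmi1 reporter signal indicates esBAF inhibition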
Wnt act = Wnt/beta-catenin pathway activation | Wnt/beta-catenin reporter cell assay, activator, plate reader | activation, % at 9.35 µM | 300,000 compounds, 1.2% hits | AID 743398; in the data active = activation above about 30%, passing the limit was not always enough; inconclusive = no clear call, values can overlap the other calls;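 also: 0% = neutral control wells and 100% = positive control wells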
Starred values were filed as active, the others as inactive; ? = inconclusive; / = no result shown; [ ] = remark or other dose.

SMILES	HIV Env fusion	MITF act	miR-122 sensor	esBAF inh	Wnt act
OCC1OC(n2ccc3c2ncn2ncnc32)C(O)C1O (stereo unspecified)	55*	/	/	/	-4
COc1cccc(-c2csc(NC(=O)Nc3ccccc3)n2)c1	28	-3	/	21	7
CC(=O)Nc1ccc2nc3ccccc3nc2c1	-39	/	-12	42*	47*
CCCNC(=O)N(C)C[C@@H]1Oc2ncc(-c3ccncc3)cc2C(=O)N([C@H](C)CO)C[C@H]1C	4[16.7 µM]	/	6[16.7 µM]	-5	/
Cc1ccc(S(=O)(=O)N(C)C[C@H]2OCCCC[C@H](C)Oc3ccc(NS(=O)(=O)c4ccc(F)cc4)cc3C(=O)N([C@H](C)CO)C[C@H]2C)cc1	-19[16.7 µM]	/	-2[16.7 µM]	1	/
CCCNC(=O)NNC(=O)c1cc(-c2ccc3c(c2)OCO3)nc2ccccc12	9	-4	102*	/	-1
COc1ccc(-c2csc(NC(=O)c3ccco3)n2)cc1	/	83*	1	65*	18
O=c1c2ccccc2nc(SCc2nc3ccccc3s2)n1CCCO	/	74	20	36	41*
CNC[C@@H]1Oc2cc(-c3cncnc3)ccc2S(=O)(=O)N([C@H](C)CO)C[C@H]1C	-21[16.7 µM]	/	6[16.7 µM]	-8	/
COc1ccc2c(ccc[n+]2CC(=O)c2ccccc2)c1	2	-17	-4	2	-2
C[C@@H]1CN([C@H](C)CO)C(=O)c2cc(NC(=O)Nc3ccc4c(c3)OCO4)ccc2O[C@@H](C)CCCCO[C@H]1CN(C)C(=O)C1CCCCC1	37[16.7 µM]	/	-9[16.7 µM]	5	/
COc1ccc(N(C(=O)c2ccco2)S(=O)(=O)c2cc(Cl)c(Cl)cc2Cl)cc1	-11	-6	134*	10	/
CO[C@@H]1CN(C)C(=O)c2ccc(NC(=O)Nc3ccccc3Cl)cc2OC[C@@H](C)N(C)C[C@H]1C	/	/	10[16.7 µM]	5	/
COC(=O)c1ccc(NN=Nc2ccc(C)cc2)cc1	/	15	0	/	/
Cc1nnc(SCC(=O)Nc2ccc(O)cc2)c2ccccc12	-6	3	-4	-3	0
CCOC(=O)c1ccc(N2Cc3ccccc3C2)cc1O	/	106*	-1	30	8
CCOC(=O)c1sc(NC(=O)c2ccc(C)o2)nc1C	-190	11	-2	62*	/
CN(C)CCn1c(=O)n(-c2cccc(Cl)c2)c(=O)c2c3c(sc21)CCCCC3	130*	/	/	-6	-1
CCN(CC)S(=O)(=O)c1cccc(NC(=O)Nc2cccc(C(F)(F)F)c2)c1	118*	-35	-23	2	-35
CC(C)(C)OC(=O)NCCOCCOCCNc1ncnc2ccc(Br)cc12	22[16.7 µM]	/	/	/	/
Cc1ccc2nc(SCc3nc4ccccc4c(=O)[nH]3)[nH]c2c1	-40	35	-9	51*	11
CN1c2ccc(-c3ccccc3F)cc2[C@H]2[C@H](CCN2C(=O)Nc2ccc(F)cc2)[C@H]1CO	/	/	-4[16.7 µM]	10	/
O=C(Nc1ccccc1)c1nc[nH]c1C(=O)NCCCCCCNC(=O)c1[nH]cnc1C(=O)Nc1ccccc1	57*	-13	0	6	-12
O=C(COC(=O)c1ccc(O)cc1O)c1ccc2c(c1)OCO2	15	45	4	63*	44*
O=C(CCSc1ccc(Cl)cc1)N1CCOCC1	-9	/	-3	42*	25
SMILES	HIV Env fusion	MITF act	miR-122 sensor	esBAF inh	Wnt act
Cc1ccc2c(C)c(C(=O)N3CCN(Cc4ccccn4)CC3)oc2c1C	30	6	/	/	1
C[C@H](CO)N1C[C@H](C)[C@H](CN(C)S(=O)(=O)c2ccc(F)cc2)Oc2ccc(NC(=O)Nc3cccc4ccccc34)cc2CC1=O	83*[16.7 µM]	/	-2[16.7 µM]	-1	/
Cn1c(SCc2c(F)cccc2Cl)nnc1-c1cccs1	-36	/	18	65*	/
COc1ccc(NC(=O)N(C)C[C@@H]2OCCCC[C@@H](C)Oc3ccc(NS(=O)(=O)c4c(C)noc4C)cc3C(=O)N([C@H](C)CO)C[C@H]2C)cc1	-160[16.7 µM]	/	-7[16.7 µM]	23	/
COCc1cn(CC[C@H]2CC[C@H](NC(=O)Nc3ccc(C(F)(F)F)cc3)[C@H](CO)O2)nn1	/	/	/	0	/
Clc1cccc(N/N=C/c2ccncc2)c1	-37	101*	8	/	9
COC(=O)[C@]12C[C@H](CC(=O)NCc3cccc(C(F)(F)F)c3)C(=O)N(CCc3ccc(OC)c(OC)c3)C1=C[C@H](C(C)(C)C)O[C@@H]2C	-10	/	/	/	-16
CCN(CC)C(=O)c1cc(-c2ccc3c(c2)OCO3)on1	-33	103*	/	37	17
CCCN1C[C@@H](C)[C@H](OC)CN(C)C(=O)c2cc(NC(=O)c3ccc4c(c3)OCO4)ccc2OC[C@H]1C	22[16.7 µM]	/	-16[16.7 µM]	9	/
O=C(Nc1ccn(Cc2ccccc2F)n1)c1ccc(COc2ccc(Br)cc2)cc1	87*	-8	-25	6	/
O=C(NC(=S)Nc1nc(-c2ccc([N+](=O)[O-])cc2)cs1)c1ccco1	/	23	-7	54*	18
O=C(c1cccc(-c2nnc(-c3ccccc3)o2)c1)N1CCCCC1	/	51	-13	72*	/
c1ccc(-c2nc(-c3nccc4ccccc34)oc2-c2ccccc2)cc1	-24	109*	/	/	27
Nn1c(CSc2nc3ccccc3o2)nnc1CSc1nc2ccccc2o1	-45	-8	-2	-6	-2
CSc1nsc(SCC(=O)N2CCCCC2)n1	-13	52	-7	51*	14
Cn1/c(=N/NC(=O)c2ccccc2Br)sc2ccccc21	-36	48	-3	/	51*
CCOc1ccc(NC(=O)c2ccc(F)c(S(=O)(=O)N3CCN(c4ccccn4)CC3)c2)cc1	57*	-23	/	/	/
CC(C)NC(=O)N(C)C[C@@H]1OCCCC[C@@H](C)Oc2ccc(NC(=O)Nc3ccc(F)cc3)cc2C(=O)N([C@@H](C)CO)C[C@H]1C	-3[16.7 µM]	/	8[16.7 µM]	4	/
O=C(c1cccc(F)c1)N1C[C@H]2[C@@H](c3ccccc31)[C@@H](CO)N2C(=O)c1ccc(F)cc1	/	/	192*[16.7 µM]	5	/
O=C(NNC(=S)Nc1ccccc1)c1cccc(Br)c1	/	11	3	47*	/
COc1ccccc1OCc1cc(C(=O)N(C)CCC2CCOCC2)no1	-70	/	-2	54*	40*
CC(C)(C#N)Cc1cc(CC(C)(C)C#N)cc(C(C)(C)C)c1	33	15	0	10	6
O=C(Nc1nc(-c2ccccc2)cs1)c1ccco1	-32	/	-6	/	43*
c1ccc(-c2noc(-c3cccc4ccccc34)n2)cc1	/	38	4	76*	/
O=C(COc1ccccc1[N+](=O)[O-])Nc1ccc(Br)cc1	-55	80	1	/	48*
CS(=O)(=O)c1cccc(C(=O)Nc2ccc3c(c2)OCCCO3)c1	-34	81*	/	58*	14
O=[N+]([O-])c1ccc(NN=Cc2ccco2)nc1	-61	70	/	91*	2
